The list is not random: actives were taken first. Their share in the collection is about 10%.
L major viab: Leishmania major promastigote growth inhibition, primary screen; Leishmania major promastigotes, resazurin fluorescence viability; inhibition, % at 10 µM; actives 9% (n = 200,000); AID 1063, 2008; in the data active means inhibition above about 50%;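 further: promastigotes grown with compound for 44 hours at 28 °C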
HCT116 bCat-KO: primary screen for growth suppressors in beta-catenin knockout HCT116 cells (colon tumor, human) | AID 818, 2007 | actives 1.5% (n = 140,000) | viability, % at 10 µM | HCT116 beta-catenin knockout viability, CellTiter-Glo, 60 h; active compounds read low;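 active means viability at or under a set limit, the compound median less 4 SD, cut at about 6% in these data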;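 further: 0% = Hyamine 1622 control at 20 µM and 100% = untreated cell control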
Insulin prom inh: inhibitors of insulin promoter-driven GFP, primary screen, imaging, TRM-6 cells (human fetal islet line), eGFP reporter, cell count; actives 0.9% (n = 130,000); reporter expression induced with tamoxifen; inhibition, % at 2 µM; AID 1273, 2008;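 active means inhibition above the mean plus 3 SD, with well images judged a real hit on visual review, cut at about 60% in these data, passing the limit was not always enough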
PTEN del growth: growth suppression of PTEN-null HCT116, primary screen, cell-based, CellTiter-Glo; actives 1.2% (n = 140,000); HCT116 PTEN-null viability, 60 h; active compounds read low; viability, % at 10 µM;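 active means viability at or below a set limit, 4 SD under the median of all tested compounds, cut at about 3.7% in these data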;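 further: PTEN knockout HCT116 line with beta catenin targeted HCT116 as companion control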
p97 inhibitor: inhibitors of human p97 ATPase, primary screen, biochemical; recombinant p97 ATPase, Kinase-Glo ATP luminescence, 3 h; inhibition, % at 8 µM; actives 0.42% (n = 220,000); AID 1481, 2009; in the data active means inhibition above about 15%;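 further: 0% = DMSO vehicle and 100% = wells lacking enzyme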
Target sequence (P55072 whole entry, looked up): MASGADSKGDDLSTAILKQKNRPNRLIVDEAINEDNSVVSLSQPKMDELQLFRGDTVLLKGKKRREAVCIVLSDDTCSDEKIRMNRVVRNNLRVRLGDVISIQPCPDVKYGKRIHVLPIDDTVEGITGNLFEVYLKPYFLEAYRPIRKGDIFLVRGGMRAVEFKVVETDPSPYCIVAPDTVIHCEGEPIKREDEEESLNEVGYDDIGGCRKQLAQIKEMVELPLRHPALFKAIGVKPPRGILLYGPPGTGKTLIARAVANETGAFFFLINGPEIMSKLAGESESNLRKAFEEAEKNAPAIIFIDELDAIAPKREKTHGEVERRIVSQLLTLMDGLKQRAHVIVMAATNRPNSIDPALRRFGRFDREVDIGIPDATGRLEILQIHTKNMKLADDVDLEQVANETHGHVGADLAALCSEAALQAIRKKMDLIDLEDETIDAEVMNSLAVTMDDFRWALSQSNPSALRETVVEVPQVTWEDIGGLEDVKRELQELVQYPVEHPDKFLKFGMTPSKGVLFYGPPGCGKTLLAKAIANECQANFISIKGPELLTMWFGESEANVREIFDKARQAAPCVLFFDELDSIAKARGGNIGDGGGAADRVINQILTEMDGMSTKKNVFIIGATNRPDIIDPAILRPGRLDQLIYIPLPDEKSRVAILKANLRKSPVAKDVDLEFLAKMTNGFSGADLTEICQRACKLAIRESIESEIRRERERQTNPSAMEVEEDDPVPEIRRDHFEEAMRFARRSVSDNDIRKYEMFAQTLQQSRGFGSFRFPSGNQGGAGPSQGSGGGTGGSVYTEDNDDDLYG
ROMK mod: ROMK potassium channel modulators, primary screen, cell-based, thallium flux, MLSMR library; Tet-inducible ROMK, thallium flux fluorescence; actives lie on both sides; B-score at 10 µM; actives 2% (n = 130,000); AID 1918, 2009;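 active means signal ratio slope over the read window, or its plate-corrected B-score, at least 3 SD from the plate mean, either direction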;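 further: B-score of the F/F0 ratio slope over 7 to 12 s after thallium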
Starred values were filed as active, the others as inactive.

Screening Cc1c(N=C2NC(=O)/C(=C/c3cccc([N+](=O)[O-])c3)S2)c(=O)n(-c2ccccc2)n1C returned L major viab 89.5*, HCT116 bCat-KO 76.6, Insulin prom inh 3.6, PTEN del growth 77.5, p97 inhibitor 4.0 and ROMK mod 0.321.
For Cc1ccccc1OCC(=O)NNC(=O)CSc1nc(N)cc(N)n1 the results were L major viab 0.5, p97 inhibitor 0.6 and ROMK mod -0.166.
Screening Cc1cccc(Cn2cc(/C=C/[N+](=O)[O-])c3ccccc32)c1 returned L major viab 77.0*, HCT116 bCat-KO 3.2*, Insulin prom inh 25.0, PTEN del growth 3.0*, p97 inhibitor 2.7 and ROMK mod 0.456.
`O=C(c1ccc2c(=O)n(CC3CCCO3)c(=S)[nH]c2c1)N1CCN(c2ccccc2)CC1` (stereo unspecified) gave L major viab -8.4, HCT116 bCat-KO 1.1*, Insulin prom inh -60.6, PTEN del growth 1.5*, p97 inhibitor 1.6 and ROMK mod 0.93.
Cc1ncc(CN2CCCC(CCC(=O)NCc3ccccc3F)C2)s1 (stereo unspecified) was read as L major viab 77.2*, Insulin prom inh 0.0, p97 inhibitor 3.5 and ROMK mod 0.993.
Screening CCCc1n(CC)c2ccccc2[n+]1CC(O)COC1CCCCC1 (stereo unspecified) returned L major viab 97.0*, Insulin prom inh -28.6, p97 inhibitor -1.1 and ROMK mod 0.0293.
`CN1CCN(CCCNC(=O)c2ccc(CSCc3cccc(Cl)c3)o2)CC1` gave L major viab 99.4*, HCT116 bCat-KO 97.2, Insulin prom inh -92.3, PTEN del growth 106.4, p97 inhibitor -1.5 and ROMK mod -0.909.
COc1cc2c(cc1NC(=O)COC(=O)[C@@H](NS(=O)(=O)c1cccc(Cl)c1)C(C)C)oc1ccccc12 was read as L major viab 62.2*, HCT116 bCat-KO 59.7, Insulin prom inh -53.1, PTEN del growth 57.9 and p97 inhibitor -2.0.
Screening O=C(c1ccc(N2CCC3(CC2)OCCO3)c([N+](=O)[O-])c1)N1CCOCC1 returned L major viab -4.4, p97 inhibitor 3.0 and ROMK mod -0.0114.
For CC(C)CN1CCN(Cc2cccn2-c2ccc(Cl)cn2)CC1CCO (stereo unspecified) the results were L major viab 11.1, p97 inhibitor 1.7 and ROMK mod -0.844.
Screening CC(C)Oc1ccc(CCN=C(N)N=C(N)N)cc1Cl returned L major viab 81.4*, Insulin prom inh -20.0, p97 inhibitor 7.1 and ROMK mod 0.229.
`CCN(CC)CCNCc1ccc(-c2ccc(Cl)cc2)o1` gave L major viab 90.8*, HCT116 bCat-KO 73.0, Insulin prom inh 16.1, PTEN del growth 84.2, p97 inhibitor 4.0 and ROMK mod -1.9.
`O=S(=O)(N/N=C\C=C\c1ccccc1)c1ccc(Br)cc1` gave L major viab 96.7*, HCT116 bCat-KO 92.5, Insulin prom inh 7.1, PTEN del growth 95.1 and p97 inhibitor 1.5.
`NC1=NS(=O)(=O)NC1c1ccc(F)cc1` (stereo unspecified) gave L major viab 14.1, Insulin prom inh 14.3, p97 inhibitor 5.4 and ROMK mod -0.786.
Screening Cc1cc(-c2n[nH]c(=S)n2/N=C/C(Cl)=C/c2ccccc2)n[nH]1 returned L major viab 70.0*, HCT116 bCat-KO 5.0*, PTEN del growth 2.2* and p97 inhibitor 1.5.
Screening CCN(CC)c1nc(OCCNC(=O)Nc2ccccc2)nc(N(CC)CC)n1 returned L major viab 26.5, HCT116 bCat-KO 89.5, Insulin prom inh 71.4*, PTEN del growth 76.9, p97 inhibitor 8.6 and ROMK mod -0.0211.
Screening Cc1ccc(-n2cc(CN(C)Cc3nccn3C)c(-c3ccc(F)cc3)n2)cc1 returned L major viab 79.5*, Insulin prom inh 8.3, p97 inhibitor -2.8 and ROMK mod 1.26.
For O=[N+]([O-])c1ccc(CSc2nc3ccccc3[nH]2)cc1 the results were L major viab 4.5, HCT116 bCat-KO 42.6, PTEN del growth 56.3 and p97 inhibitor 4.1.
COC(=O)c1cccc(C(=O)N2CCC(CO)(Cc3ccccc3Cl)CC2)c1 was read as L major viab 25.1, p97 inhibitor 4.5 and ROMK mod -0.731.
Screening Cc1cc(C)n(C(=O)c2ccc(NC(=O)CC(C)C)cc2)n1 returned L major viab 7.5, HCT116 bCat-KO 80.4, Insulin prom inh 74.2*, PTEN del growth 89.4, p97 inhibitor 4.8 and ROMK mod 0.662.
Screening NNc1ncnc2scc(-c3ccc(Cl)cc3)c12 returned L major viab 68.3*, HCT116 bCat-KO 14.0, PTEN del growth 8.5, p97 inhibitor -8.6 and ROMK mod 0.0164.
Cn1c(=O)[nH]c(=O)c2c1nc(N1CCCCC1)n2CCCSc1nnnn1-c1ccccc1 was read as L major viab 7.1, HCT116 bCat-KO 72.5, PTEN del growth 80.7 and p97 inhibitor -9.4.
For O=C(CSc1nc(-c2ccccc2)cs1)NCCN1C(=O)CSC1=O the results were L major viab 0.6 and p97 inhibitor -3.1.
Screening COc1cccc(C(=O)NC(C)c2ccc(Br)cc2)c1 (stereo unspecified) returned L major viab 60.5*, HCT116 bCat-KO 99.2, Insulin prom inh 16.7, PTEN del growth 94.9 and p97 inhibitor -5.8.
Screening COc1ccc(C(=O)CSc2nnc(Cn3nnc4ccccc43)n2C)cc1 returned L major viab -1.7, HCT116 bCat-KO 86.1, Insulin prom inh 2.7, PTEN del growth 91.9, p97 inhibitor 3.2 and ROMK mod -0.21.
COC(=O)C1=C(N)Oc2cc(C)n(CCc3ccccc3)c(=O)c2C1c1cccnc1 (stereo unspecified) was read as L major viab 98.4*, HCT116 bCat-KO 94.2, PTEN del growth 100.0 and p97 inhibitor 3.6.
Screening CCc1ccc2c(c1)C(C)=CC(C)(C)N2 returned L major viab 66.2*, HCT116 bCat-KO 99.1, Insulin prom inh -83.2, PTEN del growth 102.6, p97 inhibitor 1.7 and ROMK mod 0.032.
Screening CN(Cc1ncc[nH]1)Cc1cn(-c2ccccc2)nc1-c1ccc2c(c1)OCO2 returned p97 inhibitor 3.6.
Screening COc1cc(/C=N\N=C2/SC(CC(=O)O)C(=O)N2c2ccc(O)cc2)ccc1O (stereo unspecified) returned L major viab 0.3, HCT116 bCat-KO 98.2, Insulin prom inh -83.9, PTEN del growth 103.2 and p97 inhibitor -0.8.
`Cc1nc2ccccc2nc1CN1CCN(Cc2ccc(F)c(F)c2)C(CCO)C1` (stereo unspecified) gave L major viab 4.6, p97 inhibitor 2.2 and ROMK mod -0.0265.
Screening CCC(C)NC(=O)CN(c1cc(Cl)cc(Cl)c1)S(C)(=O)=O (stereo unspecified) returned L major viab -8.4, p97 inhibitor 2.0 and ROMK mod 0.0245.

Screening data as filed in PubChem.
